# From PubChem BioAssay
# Unmarked numbers belong to inactive results. For some assays here: Entries with a potency or affinity are not part of this list. Calls of active or inactive are those of the source. Unless noted, how the calls were made is not given here.
# Tests used:
# [1] = antimalarial activity against Dd2 strain (AID 2302;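 active means growth inhibition above 50% at the single 2 µM test dose, taken to imply half-maximal potency below 2 µM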;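 further: 0% = DMSO untreated growth and 100% = chloroquine plus artemisinin killed control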); conditions: P. falciparum Dd2 in RBCs, LDH growth readout, 72 h; at 2 µM; stronger effect = higher value
# [2] = human hepatoma cell viability loss – ATP luminescence, cytotoxicity control for P. falciparum antimalarial project, primary screen (AID 2303;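 active means inhibition above 50%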;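 further: 0% = DMSO wells and 100% = digitonin-killed cells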); conditions: HepG2 viability, 24-48 h, at 10 µM, stronger effect = higher value
# [3] = target: L-lactate dehydrogenase (Plasmodium falciparum (isolate CDC / Honduras)) (UniProt Q27743); experiment: PfLDH activity inhibition – cell lysate, 3D7 strain, counter-screen for P. falciparum growth inhibition project (AID 2304);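 further: 0% = vehicle and 100% = reference inhibitor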; conditions: P. falciparum 3D7 crude extract, LDH APAD/NBT absorbance; at 2 µM; stronger effect = higher value
# L-lactate dehydrogenase (Plasmodium falciparum (isolate CDC / Honduras)), sequence (Q27743 whole entry, looked up): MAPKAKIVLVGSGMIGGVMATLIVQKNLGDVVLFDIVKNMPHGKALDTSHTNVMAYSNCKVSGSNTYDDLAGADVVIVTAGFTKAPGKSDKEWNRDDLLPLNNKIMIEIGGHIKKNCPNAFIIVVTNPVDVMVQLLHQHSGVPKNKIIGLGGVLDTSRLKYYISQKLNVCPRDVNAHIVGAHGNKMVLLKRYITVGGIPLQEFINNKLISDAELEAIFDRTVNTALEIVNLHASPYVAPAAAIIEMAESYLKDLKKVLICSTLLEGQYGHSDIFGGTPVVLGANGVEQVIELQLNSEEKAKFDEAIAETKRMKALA
# [4] = inhibition of 3D7 malaria parasite growth – strain 3D7 (AID 2306);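 further: 0% = DMSO wells and 100% = chloroquine plus artemisinin control wells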; conditions: P. falciparum 3D7 erythrocytic growth, LDH absorbance, 72 h; at 2 µM; stronger effect = higher value
# [5] = target: Calcium-dependent protein kinase 1 (Plasmodium falciparum (isolate 3D7)) (UniProt P62344); experiment: PfCDPK1 kinase inhibitors, biochemical, TCAMS library (AID 1159585; cut-off not given, nearly all actives have IC50 up to about 0.98 µM;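 further: inhibitors leave more ATP so luminescence rises with inhibition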); conditions: recombinant PfCDPK1, Kinase-Glo ATP depletion luminescence
# Calcium-dependent protein kinase 1 (Plasmodium falciparum (isolate 3D7)), sequence (P62344 whole entry, looked up): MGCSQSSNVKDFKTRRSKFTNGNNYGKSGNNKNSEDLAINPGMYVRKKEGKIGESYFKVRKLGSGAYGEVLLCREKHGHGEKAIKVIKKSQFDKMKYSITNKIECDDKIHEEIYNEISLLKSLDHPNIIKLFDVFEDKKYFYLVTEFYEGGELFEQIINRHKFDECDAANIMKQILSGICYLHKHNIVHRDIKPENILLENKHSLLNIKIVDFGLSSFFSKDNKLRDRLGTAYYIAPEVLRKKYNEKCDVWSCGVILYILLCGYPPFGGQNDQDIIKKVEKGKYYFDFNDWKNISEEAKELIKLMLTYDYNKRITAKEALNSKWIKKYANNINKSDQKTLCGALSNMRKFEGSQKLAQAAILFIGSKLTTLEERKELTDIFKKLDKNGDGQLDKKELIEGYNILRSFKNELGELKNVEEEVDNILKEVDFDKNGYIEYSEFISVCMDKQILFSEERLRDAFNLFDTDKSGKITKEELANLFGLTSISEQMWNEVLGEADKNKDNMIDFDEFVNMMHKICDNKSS
# [6] = target: Plasmodium falciparum protein kinase 6 (PK6, PF3D7_1337100) (UniProt Q8IDW1); experiment: PfPK6 kinase inhibitors, biochemical, TCAMS library (AID 1159586); conditions: recombinant PfPK6, Kinase-Glo ATP depletion luminescence
# Plasmodium falciparum protein kinase 6 (PK6, PF3D7_1337100), sequence (Q8IDW1 1-305): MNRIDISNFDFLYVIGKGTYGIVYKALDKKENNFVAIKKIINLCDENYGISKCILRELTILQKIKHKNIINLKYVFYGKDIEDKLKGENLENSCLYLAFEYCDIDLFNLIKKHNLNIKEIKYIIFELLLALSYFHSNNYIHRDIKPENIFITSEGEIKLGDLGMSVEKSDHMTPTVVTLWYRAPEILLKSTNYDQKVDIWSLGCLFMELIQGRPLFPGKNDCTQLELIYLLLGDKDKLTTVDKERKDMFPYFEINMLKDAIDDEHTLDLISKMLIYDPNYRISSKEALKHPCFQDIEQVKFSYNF
# [7] = target: Protein kinase 7 (PK7), Plasmodium falciparum 3D7 (PF3D7_0213400) (UniProt Q7YTF7); experiment: inhibition of Plasmodium PK7 catalytic activity – biochemical, TCAMS antimalarial set, Kinase-Glo luminescence (AID 1159587); conditions: recombinant PfPK7, Kinase-Glo ATP depletion luminescence
# Protein kinase 7 (PK7), Plasmodium falciparum 3D7 (PF3D7_0213400), sequence (Q7YTF7 1-343): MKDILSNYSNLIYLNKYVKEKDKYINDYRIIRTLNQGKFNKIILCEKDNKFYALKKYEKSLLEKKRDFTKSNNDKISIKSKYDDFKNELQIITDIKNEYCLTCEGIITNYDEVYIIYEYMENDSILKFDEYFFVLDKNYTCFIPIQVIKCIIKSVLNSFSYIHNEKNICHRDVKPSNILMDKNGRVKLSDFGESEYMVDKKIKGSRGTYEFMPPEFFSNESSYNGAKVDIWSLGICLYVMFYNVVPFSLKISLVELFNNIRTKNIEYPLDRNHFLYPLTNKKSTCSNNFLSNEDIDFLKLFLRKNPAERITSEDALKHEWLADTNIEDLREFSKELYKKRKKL
# [8] = target: Calcium-dependent protein kinase 4 (Plasmodium falciparum (isolate 3D7)) (UniProt Q8IBS5); experiment: PfCDPK4 kinase inhibitors, biochemical, TCAMS library (AID 1159588; cut-off not given, nearly all actives have IC50 up to about 0.91 µM); conditions: recombinant PfCDPK4, Kinase-Glo ATP depletion luminescence
# Calcium-dependent protein kinase 4 (Plasmodium falciparum (isolate 3D7)), sequence (Q8IBS5 whole entry, looked up): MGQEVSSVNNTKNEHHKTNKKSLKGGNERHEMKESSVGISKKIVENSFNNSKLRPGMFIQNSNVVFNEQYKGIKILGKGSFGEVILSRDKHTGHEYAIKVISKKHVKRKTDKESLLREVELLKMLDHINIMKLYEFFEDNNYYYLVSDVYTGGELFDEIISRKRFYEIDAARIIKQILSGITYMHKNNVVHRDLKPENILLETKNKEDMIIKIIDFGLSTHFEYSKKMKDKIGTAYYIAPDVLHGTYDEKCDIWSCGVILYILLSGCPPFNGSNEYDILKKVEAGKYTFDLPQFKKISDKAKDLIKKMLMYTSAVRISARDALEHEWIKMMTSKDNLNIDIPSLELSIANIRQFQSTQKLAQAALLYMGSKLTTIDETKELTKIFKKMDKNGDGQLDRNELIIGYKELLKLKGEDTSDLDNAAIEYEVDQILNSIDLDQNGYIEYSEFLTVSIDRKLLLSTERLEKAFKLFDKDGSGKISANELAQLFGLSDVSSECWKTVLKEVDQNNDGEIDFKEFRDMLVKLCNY
Structure (SMILES),growth inhibition [1],inhibition [2],inhibition [3],growth inhibition [4],outcome [5],outcome [6],outcome [7],outcome [8]
O=C(Nc1ccon1)c1cc(-c2cccnc2)nc2ccc(Br)cc12,77% (active),7%,-3%,99% (active),inactive,inactive,inactive,inactive
COc1ccc(C2(CNCC(O)c3cccc([N+](=O)[O-])c3)CCCC2)cc1OC (stereo not given),85% (active),10%,5%,93% (active),inactive,inactive,inactive,inactive
c1ccc(CNCc2cccc(-c3csc(-c4nc5ccccc5[nH]4)c3)c2)cc1,54% (active),24%,-3%,102% (active),inactive,inactive,inactive,inactive
FC(F)(F)COc1c(CCNCCCCNCCc2ccc3ccccc3c2OCC(F)(F)F)ccc2ccccc12,97% (active),99% (active),-3%,101% (active),inactive,inactive,inactive,inactive
CCCCCCc1cc2cc(-c3csc(C=Cc4ccccc4)n3)c(=O)oc2cc1O,75% (active),17%,2%,96% (active),inactive,inactive,inactive,inactive
c1cc(CN2CCN(CCN3CCOCC3)CC2)cc(-c2cccc(-c3nc4ccccc4[nH]3)c2)c1,100% (active),29%,-2%,100% (active),inactive,inactive,inactive,inactive
Cc1cccc2[nH]c(-c3cccc(-c4cccc(NC(=O)c5cccnc5)c4)c3)nc12,56% (active),28%,-5%,101% (active),inactive,inactive,inactive,inactive
C(=N\Nc1nccc2sc(-c3cccnc3)cc12)/c1cccnc1,54% (active),5%,5%,98% (active),inactive,inactive,inactive,inactive
Cc1cccc(C(=O)NCCCN2CCC(NC(=O)/C=C/c3ccc(Cl)c(Cl)c3)CC2)c1,23%,39%,1%,98% (active),inactive,inactive,inactive,inactive
CC(C)N1CCC(N(Cc2ccc(-c3ccc(C(F)(F)F)cc3)cc2)C(=O)Cn2c(SCc3cccc(F)c3F)cc(=O)c3c2CCC3)CC1,42%,44%,-6%,88% (active),inactive,inactive,inactive,inactive
Cc1cc(NCCc2ccccc2)nc(/N=C(\N)Nc2cccc([N+](=O)[O-])c2)n1,101% (active),21%,-2%,102% (active),inactive,inactive,inactive,inactive
COc1cc(C2NCC3(CCOCC3)c3cc4c(cc32)OCCO4)cc(OC)c1OC (stereo not given),2%,24%,-5%,95% (active),inactive,inactive,inactive,inactive
OCCN1CCN(Cc2ccc(-c3cccc(-c4nc5ccccc5[nH]4)c3)cc2)CC1,16%,32%,6%,96% (active),inactive,inactive,inactive,inactive
O=C(Nc1cccc(F)c1)NC1CCN(c2ccnc3cc(Cl)ccc23)CC1,37%,11%,-4%,96% (active),inactive,inactive,inactive,inactive
CCc1[nH]nc(C(=O)Nc2cccc(N3CCCC3)c2)c1C,52% (active),15%,1%,81% (active),inactive,inactive,inactive,inactive
Cc1cc(NC(=O)NCCN2CCC(NS(=O)(=O)c3ccc(Br)cc3)C2)c2ccccc2n1 (stereo not given),51% (active),9%,0%,99% (active),inactive,inactive,inactive,inactive
COc1cc2nc(N3CCC(CNC(=O)c4ccc(-c5ccc(C(=O)N(C)C)cc5C)cc4)CC3)nc(N3CCN(C)CC3)c2cc1OC,84% (active),26%,-10%,88% (active),inactive,inactive,inactive,inactive
CCCOc1cccc(C(=O)N[C@@H](Cc2ccccc2)[C@H](O)CNCc2ccccc2OC)c1,61% (active),11%,0%,95% (active),inactive,inactive,inactive,inactive
Cc1ccc(CNC(=O)[C@H](Cc2ccccc2)Nc2cc(C)nc(NCC3CCCCC3)n2)cc1,89% (active),-10%,0%,101% (active),inactive,inactive,inactive,inactive
COc1cccc(CNC(=O)c2cccc(-c3ccc(CN4CCC(N5CCCC5)CC4)cc3)n2)c1,76% (active),16%,1%,101% (active),inactive,inactive,inactive,inactive

Structure (SMILES),growth inhibition [1],inhibition [2],inhibition [3],growth inhibition [4],outcome [5],outcome [6],outcome [7],outcome [8]
COc1cc(Cc2cnc(N)nc2N)c2c(c1OC)OC(C)C=C2 (stereo not given),1%,-1%,6%,87% (active),inactive,inactive,inactive,inactive
CC(C)CNCc1ccc(-c2cccc(CN(CCN(C)C)C(=O)CCC3CCCC3)c2)cc1,81% (active),56% (active),-11%,100% (active),inactive,inactive,inactive,inactive
Nc1c2ccccc2nc2ccc(-c3ccccc3)cc12,99% (active),100% (active),2%,101% (active),inactive,inactive,inactive,inactive
O=C(Nc1ccc(F)c(Cl)c1)NC1CCN(c2ccnc3cc(Cl)ccc23)C1 (stereo not given),74% (active),37%,-3%,101% (active),inactive,inactive,inactive,inactive
NCC1CCCN1Cc1cccc(-c2cccc(-c3nc4ccc(F)cc4[nH]3)c2)c1 (stereo not given),65% (active),10%,5%,101% (active),inactive,inactive,inactive,inactive
O=C(Nc1ccc(-c2nc3ccccc3[nH]2)cc1)c1cccc([N+](=O)[O-])c1,56% (active),45%,-3%,101% (active),inactive,inactive,inactive,inactive
C[C@@H]1CN(c2cnn(Cc3ccc(NC(=O)Nc4cccc(C(F)(F)F)c4)cc3)c(=O)c2Cl)C[C@H](C)N1,31%,-10%,-7%,86% (active),inactive,inactive,inactive,inactive
OCCNc1nc(Nc2ccccc2)nc2ccccc12,61% (active),5%,5%,93% (active),inactive,inactive,inactive,inactive
CCOC(=O)c1c(CN2CCCC2)n(-c2ccccc2)c2cc(Br)c(O)cc12,53% (active),-2%,-2%,83% (active),inactive,inactive,inactive,inactive
Cc1ccc(-c2nc3ccc(C(=O)NC4CCC(N5CCCc6ccc(C#N)cc6C5)CC4)cc3[nH]2)cc1 (stereo not given),49%,23%,-2%,101% (active),inactive,inactive,inactive,inactive
C=CCN1C(=O)C(=Cc2cc(Br)ccc2O)SC1=Nc1ccccc1,55% (active),-4%,-4%,96% (active),inactive,inactive,inactive,inactive
CCN(CC)Cc1cccc(-c2cc3c(-c4ccc(C(=O)O)c(C(C)C)c4)ccnc3[nH]2)c1OC,99% (active),57% (active),-2%,99% (active),inactive,inactive,inactive,inactive
COc1ccc(Nc2ncc3c(-c4cccc(NC(=O)CC(C)C)c4)c[nH]c3n2)cc1OC,71% (active),37%,5%,101% (active),inactive,inactive,inactive,inactive
Cc1cn(CC(=O)Nc2cccc(-c3cccc(-c4nc5ccc(C(F)(F)F)cc5[nH]4)c3)c2)c(=O)[nH]c1=O,51% (active),15%,-1%,92% (active),inactive,inactive,inactive,inactive
N#CCCn1nc(-c2ccc(Cl)cc2)c2c(c1=O)CCCC2,32%,0%,-1%,94% (active),inactive,inactive,inactive,inactive
Cc1ccc(NC(=O)c2nc(N3CCN(c4ccncc4)CC3)ccc2Cl)cc1F,57% (active),51% (active),-5%,100% (active),inactive,inactive,inactive,inactive
CCCCCCN1CCCN(Cc2ccc(C(=O)Nc3ccc(C)c(F)c3)cc2)CC1,58% (active),47%,0%,92% (active),inactive,inactive,inactive,inactive
N#Cc1ccc(CN2CCCN(Cc3cccc(NC(=O)c4cc5ccccc5s4)c3)CC2)cc1,36%,31%,0%,97% (active),inactive,inactive,inactive,inactive
CN(/N=C/C=C/c1ccc(Cl)cc1)c1nc(NCCc2ccc(O)cc2)nc(N2CCNCC2)n1,69% (active),14%,1%,92% (active),inactive,inactive,inactive,inactive
Cc1cc(N(C)C2CCN(C)C2)nc(Nc2ccc(Cl)cc2)n1 (stereo not given),88% (active),8%,0%,100% (active),inactive,inactive,inactive,inactive
